Only some compounds are listed: those with a hit (about 6.2% of all), similar ones and a draw of the others.
ATXN viability = cell viability loss in ATXN counter-screen; S2 cells (HEK-293 line with an ATXN2-luciferase reporter) viability, CellTiter-Fluor protease fluorescence, 24 h; Potency, µM (highest dose often 56.7 µM), actives largely listed as cytotoxic; actives 0.49% (n = 400,000); note: nearly all actives have a fitted effect of over 40% in size
KB-3-1 tox = KB-3-1 parental cell cytotoxicity; KB-3-1 viability, CellTiter-Glo ATP luminescence, 72 h; Potency, µM (doses to about 46.1 µM), actives largely listed as cytotoxic; actives 1.4% (n = 400,000); AID 1347075; note: % is set by controls: 0 for no effect and ±100 for the full control effect; nearly all actives have a fitted effect of over 60% in size
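Luminescent ATP read-out (CellTiter-Glo) measures survival of drug-naive KB-3-1 cells after 72 h compound exposure at 37 °C. Titration series was screened from lowest to highest concentration, with DMSO vehicle plates as background controls.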
HT1080NT lethal = kills 2HG-producing HT-1080-NT fibrosarcoma cells. HT-1080-NT fibrosarcoma viability, CellTiter-Glo ATP luminescence, 48 h. Potency, µM (highest dose often 46.1 µM), inactives show at the top dose activity, negative = less viability, usual class: cytotoxic. actives 1.6% (n = 360,000). AID 686970;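 note: NT is the 2HG producing partner of a matched IDH1 knockdown line; 0% = DMSO-treated cells and -100% = media-only wells without cells; nearly all actives have a fitted effect of over 55% in size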
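Viability of the 2HG-overproducing fibrosarcoma line after 48 hours of compound exposure at 37 degrees C was determined by luminescence with CellTiter-Glo, and concentration-effect curves were then fitted and categorized.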
ATXN2 expr inh = ATXN2 expression inhibition | HEK-293 ATXN2-luciferase reporter, luminescence, 24 h | Potency, µM (top dose mostly 57 µM), inactives show at the highest dose activity change, negative = inhibition, hits mostly inhibitors | actives 0.72% (n = 360,000) | AID 1745845; note: % is set by controls: 0 for no effect and ±100 for the full control effect; nearly all actives have a fitted effect of over 55% in size
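qHTS (up to 57 uM final) was run with 24 h compound exposure of reporter cells at 37 °C. Each well was multiplexed: SteadyGlo luminescence measured ATXN2-luciferase expression after a fluorogenic Gly-Phe-AFC viability readout (25 uM final).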
KB-V1 MDR tox = KB-V1 MDR subline cytotoxicity. actives 3.4% (n = 400,000). Potency, µM (highest dose often 46.1 µM), hits mostly cytotoxic. KB-V1 MDR cells viability, CellTiter-Glo, 72 h; note: % is set by controls: 0 for no effect and ±100 for the full control effect; nearly all actives have a fitted effect of over 60% in size
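Compound-treated KB-V1 multidrug-resistant cells, 72 h, 37 degrees C; viability by CellTiter-Glo. Fitted qHTS curves give the values.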
HT1080 IDH1KD tx = HT-1080 IDH1 knockdown cell toxicity (counter line); HT-1080 IDH1 knockdown viability, ATP luminescence, 48 h; Potency, µM (highest dose often 46.1 µM), without a hit: top-dose activity, negative = toxicity, hits mostly cytotoxic; actives 2% (n = 360,000);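 note: 0% = DMSO wells and -100% = cell-free medium wells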
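HT-1080-IDH1KD cells (IDH1 knocked down), 750/well in RPMI with 5% FBS, treated with compound 48 h at 37 degrees C. Viability by CellTiter-Glo luminescence, normalised to DMSO and no-cell wells; concentration-response curves classed.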
* hit, by the source's call; i = inactive; ? = inconclusive; nt = no result given; [ ] = another dose, or the depositor's remark. Calls come from the whole dose curve; as a rule, active = well fitted curve in the direction sought with a large enough effect; inconclusive = small, poorly fitted or top-dose-only effect, or another doubt; inactive = no such curve, though single readings can be large; an effect the other way counts as inactive or inconclusive. Potency is the fitted concentration of half-maximal effect.

SMILES	ATXN viability	KB-3-1 tox	HT1080NT lethal	ATXN2 expr inh	KB-V1 MDR tox	HT1080 IDH1KD tx
COc1ccc2c(c1)cc1c(=O)n(CC(=O)NCCc3ccccc3)nc(C)n12	i	i	nt	2.6%	i	nt
C[C@@H](NC(c1ccc(F)cc1)c1ccc2cccnc2c1O)c1ccccc1 (some centres undefined)	nt	?	nt	nt	i	nt
O=C(NCC1CC1(Cl)Cl)Nc1ccc(Cl)c(Cl)c1 (centres undefined)	i	?	18.4µM*	?	?	29.1µM*
COc1cccc(Sc2ccccc2/C=N/NC(N)=O)c1	?	2.91µM*	?	-1.0%	?	?
Cc1c(NC(=O)c2ccc(COc3ccc4ccccc4c3)o2)c(=O)n(-c2ccccc2)n1C	i	20.6µM*	0.1%	1.6%	7.31µM*	1.7%
Cn1cc(C=CC(=O)c2cccc(F)c2)cc1C=CC(=O)NO	nt	nt	nt	35.6%	nt	nt
Cc1ccnc(NC(=S)N2CCN(c3cccc([N+](=O)[O-])c3)CC2)c1	nt	i	nt	nt	i	nt
COc1ccccc1OCCn1c(C(C)Oc2ccccc2)nc2ccccc21 (centres undefined)	i	i	nt	-32.2%	i	nt
O=C(c1ccc(Cl)cc1)C1C2C(=O)N(c3ccccc3)C(=O)C2C2CCCN21 (centres undefined)	i	i	8.7%	-1.7%	i	13.5%
O=C(c1ccccc1)[C@@H]1[C@@H]2C(=O)N(c3ccc(F)cc3)C(=O)[C@@H]2C2CCCN21 (some centres undefined)	?	?	?	nt	i	23.1µM*
Cc1ccc(S(=O)(=O)c2cnc(SCC(=O)Nc3cc(C)cc(C)c3)nc2N)cc1	i	i	nt	-18.4%	?	nt
Cc1c(C(=O)NCc2ccc(F)cc2)sc(=O)n1Cc1ccc(Cl)c(Cl)c1	i	?	?	?	16.4µM*	?
COc1cc(OC)c(C(=O)C=Cc2ccc(OC)c(OC)c2)c(OC)c1	i	?	?	?	?	?
COc1ccc(CNCc2ccc(C(=O)O)s2)cc1	i	i	nt	-0.9%	i	nt
Cc1cc(C)c2sc(N(CCN(C)C)C(=O)c3c(F)cccc3F)nc2c1	i	i	-14.4%	-16.8%	?	?
O=C(CCn1c(=S)[nH]c2ccccc2c1=O)N1CCCCC1	i	?	-1.0%	nt	i	-1.3%
Cc1cnc(SCC2CCCO2)nc1C1CCCN(Cc2cc3c(cc2Cl)OCO3)C1 (centres undefined)	i	nt	nt	nt	nt	nt
CCS(=O)(=O)N1CC(=O)N(c2cccc(C)c2C)C(C)(C(=O)NC2CCCCCC2)C1 (centres undefined)	nt	i	nt	nt	i	nt
Cc1cc(NC(=O)c2ccc(S(=O)(=O)N3CCc4ccccc43)cc2)no1	i	i	-5.5%	-21.7%	i	-9.9%
COc1cc(OC)cc(-c2ncc3ccccn23)c1	i	20.6µM*	-3.4%	-7.3%	?	-20.3%
Cc1ccc(-n2c(Cc3cccs3)nnc2SCC(=O)Nc2ccc(F)c(F)c2)cc1	i	i	-11.2%[9.24 µM]	-10.0%	i	11.2µM*
CC(=O)c1cccc(S(=O)(=O)N2CCN(c3nc(-c4cccs4)nc4ccccc34)CC2)c1	nt	i	nt	nt	i	nt
COc1ccc(NC(=O)C2Cc3c(-c4ccc5c(c4)OCO5)ccnc3O2)cc1 (centres undefined)	?	9.2µM*	?	-9.5%	?	?
CCn1c(SCC(=O)Nc2ccc(Cl)cc2)nc2nc3c(cc2c1=O)CCCC3	i	i	1.5%	-24.3%	0.517µM*	5.7%
NNc1nc(-c2ccccc2)cc(-c2ccccc2O)n1	i	?	?	-36.9%	5.17µM*	12.6µM*
SMILES	ATXN viability	KB-3-1 tox	HT1080NT lethal	ATXN2 expr inh	KB-V1 MDR tox	HT1080 IDH1KD tx
COc1cc(-c2ncc3ccccn23)cc(OC)c1OC	i	i	2.5%	3.8%	14.6µM*	0.8%
Cc1ccc(OCc2nc(C#N)c(NCCc3ccccc3)o2)cc1	nt	i	nt	nt	i	nt
O=C1N/C(=N\c2ccccn2)SC1Cc1ccc(Cl)cc1 (centres undefined)	i	i	-14.1%	-20.7%	i	-15.2%
Cc1ccccc1C1(CC(=O)N2CCOCC2)CC(=O)N(Cc2cccnc2)C1=O (centres undefined)	i	nt	nt	nt	nt	nt
C=CCOc1ccc(Br)cc1/C=N/O	i	i	-1.6%	-17.4%	i	-1.0%
COc1cccc(C(C(=O)NC2CCCC2)N2CCN(c3cc(C)ccc3C)CC2)c1OC (centres undefined)	nt	?	?	nt	16.4µM*	?
COc1ccccc1CNC(=O)CCC1N=C2c3ccccc3N=C(SCC(=O)Nc3ccc(N(C)C)cc3)N2C1=O (centres undefined)	i	i	nt	10.2%	i	nt
O=C(CSc1ccc(-c2ccco2)nn1)c1ccc(F)cc1	i	i	17.3%	27.9%	25.9µM*	-1.0%
Cc1ccc(CN2CCCn3nc(C(=O)NCCC(C)C)cc3C2=O)cc1	i	i	nt	7.7%	i	nt
CCOC(=O)N1CCN(C(=O)c2cc(-c3ccc(OCC)cc3)nc3ccccc23)CC1	?	4.61µM*	5.01µM*	5.9%	2.31µM*	5.01µM*
CCc1ccccc1N1CC(c2nc3ccccc3n2CCOc2ccc(Cl)c(C)c2)CC1=O (centres undefined)	?	?	nt	?	i	nt
Cn1c(-c2ccc(F)cc2)cnc1NCc1ccc(F)cc1	i	i	-6.2%	4.5%	i	-22.4%
O=C(CN1C(=O)C2(SCC(=O)N2c2cccc(F)c2)c2ccccc21)NCc1ccccc1Cl (centres undefined)	i	i	nt	-3.4%	6.51µM*	nt
O=[N+]([O-])c1cccc(-c2cc(-c3cc(Br)ccc3O)[nH]n2)c1	i	20.6µM*	?	?	20.6µM*	?
Cc1ccc(-c2cc(=O)c3cc(C)ccc3[nH]2)cc1	i	9.2µM*	?	-28.6%	?	20.6µM*
CCOC(=O)C1=C(O)c2ccccc2C(=O)/C1=C\c1ccc(CC)cc1	?	11.6µM*	11.2µM*	?	?	8.91µM*
COc1cc(-c2nccc3cc4c(cc23)OCO4)cc(OC)c1OC	?	4.11µM*	?	-23.4%	5.17µM*	4.61µM*
Cc1cccc(-c2nc3c(c(SCC(=O)N4CCOCC4)n2)Cc2c(CO)cnc(C)c2O3)c1	i	14.6µM*	?	-20.5%	i	?
